According to PubChem BioAssay:
Several values for one entry are separate records, joined by “and”; a condition that tells them apart may be missing. Equal entries are not always repeated.

Assays:
[1] = tested on: Human papillomavirus type 1a protein E7 (residues 44-93); experiment: HPV1a E7 fragment binders on microarrays, primary screen, biochemical, small-molecule microarray, residues 44-93, 635 nm fluorescence (AID 1108); details: small-molecule microarray binding, fluorescence 635 nm; higher = more signal;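 further: E7 fragment applied at 1 µg/mL in TBST for 1 h at 4 C; score combines spot fluorescence with its signal to noise ratio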
[2] = modulators of HCV replicon luciferase signal, primary screen, HCV replication inhibitor project, Huh7 cells, luciferase reporter (AID 1109); details: 48 h, higher = more signal;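 further: huh7 hepatoma cells harbouring a luciferase neomycin HCV replicon reporter; luciferase luminescence as measure of HCV replicon replication; test concentration not given here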
[3] = target: Left-right determination factor 2 (Homo sapiens) (UniProt O00292); experiment: LEFTY2 binders on small-molecule microarrays, primary screen, biochemical, small-molecule microarray, 635 nm fluorescence scan (AID 1110); details: LEFTY2 binding, higher = more signal
Left-right determination factor 2 (Homo sapiens), sequence (O00292 whole entry, looked up): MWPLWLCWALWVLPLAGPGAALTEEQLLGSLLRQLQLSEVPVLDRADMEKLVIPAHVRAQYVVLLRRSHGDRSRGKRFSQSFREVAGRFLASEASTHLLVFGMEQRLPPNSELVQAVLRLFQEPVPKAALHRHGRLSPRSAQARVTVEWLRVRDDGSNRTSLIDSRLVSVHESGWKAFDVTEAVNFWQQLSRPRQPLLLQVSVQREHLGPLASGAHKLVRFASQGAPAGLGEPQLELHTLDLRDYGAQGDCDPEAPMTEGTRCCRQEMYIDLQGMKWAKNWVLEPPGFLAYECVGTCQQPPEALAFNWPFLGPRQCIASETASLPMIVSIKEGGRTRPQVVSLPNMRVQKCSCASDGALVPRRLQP

[4] = target: Calmodulin-1 (Homo sapiens) (UniProt P0DP23); experiment: CALM1 binders on microarrays, EGTA buffer, profiling panel, biochemical, small-molecule microarray, Cy5-labelled CALM1 (AID 1111); details: Cy5-CALM1 binding fluorescence, higher = more signal;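 further: labelled calmodulin applied in Tris saline Tween buffer holding calcium plus EGTA and DTT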
[5] = target: Calmodulin-1 (Homo sapiens) (UniProt P0DP23); experiment: calcium-bound CALM1 binders on microarrays, profiling panel, artefact control for SMM control-protein annotation, biochemical, small-molecule microarray, Cy5-labelled CALM1, plus calcium (AID 1112); details: Cy5-CALM1 binding fluorescence, higher = more signal;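 further: score merges spot fluorescence with signal to noise from triplicate slides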
[6] = small-molecule microarray binders of probe aWnt5a, primary screen, biochemical, biotinylated probe, 635/667 nm fluorescence (AID 1113); details: higher = more signal;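 further: score merges 667 nm fluorescence intensity with signal-to-noise per printed feature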
[7] = small-molecule microarray binders of probe aShh, primary screen, biochemical, biotinylated probe, 635/667 nm fluorescence (AID 1114); details: higher = more signal;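 further: probe is biotin-labelled aShh protein from a stem cell growth factor screen; measures binding of labelled protein to compounds printed on the slide; score merges feature fluorescence at 667 nm with signal-to-noise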
[8] = small-molecule microarray binders of probe aNog, primary screen, biochemical, biotinylated probe, 635/667 nm fluorescence (AID 1115); details: higher = more signal;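 further: probe is biotinylated aNog protein used at 0.15 µg/mL for 1 h at 4 C; z-score combines 667 nm fluorescence of each spot with its signal to noise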
[9] = target: Torsin-1A-interacting protein 1 (Homo sapiens) (UniProt Q5JTV8); experiment: LAP1 binders from COS7 cell lysate, primary screen, small-molecule microarray, 635/667 nm fluorescence (AID 1116); details: COS7-hLAP1 lysate binding, 635 nm fluorescence, higher = more signal
Torsin-1A-interacting protein 1 (Homo sapiens), sequence (Q5JTV8 whole entry, looked up): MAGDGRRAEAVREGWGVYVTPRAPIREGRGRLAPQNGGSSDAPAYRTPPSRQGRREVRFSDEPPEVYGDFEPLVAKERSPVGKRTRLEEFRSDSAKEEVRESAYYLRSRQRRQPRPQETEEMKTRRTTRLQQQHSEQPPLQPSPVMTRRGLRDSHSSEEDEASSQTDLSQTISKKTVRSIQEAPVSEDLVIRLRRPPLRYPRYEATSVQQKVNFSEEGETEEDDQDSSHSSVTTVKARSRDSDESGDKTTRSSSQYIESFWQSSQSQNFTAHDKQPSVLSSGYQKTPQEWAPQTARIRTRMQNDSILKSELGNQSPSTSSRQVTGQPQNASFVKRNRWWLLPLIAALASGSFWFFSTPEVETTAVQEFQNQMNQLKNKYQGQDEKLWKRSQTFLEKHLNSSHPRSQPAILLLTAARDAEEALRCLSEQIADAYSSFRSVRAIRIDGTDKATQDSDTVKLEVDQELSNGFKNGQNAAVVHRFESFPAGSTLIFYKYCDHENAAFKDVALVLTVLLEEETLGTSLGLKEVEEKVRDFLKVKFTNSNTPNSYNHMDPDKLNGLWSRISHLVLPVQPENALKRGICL

[10] = target: Alpha-bungarotoxin (Bungarus multicinctus) (UniProt P60615); experiment: alpha-bungarotoxin binders on microarray, profiling panel, artefact control for SMM control protein annotation, biochemical, small-molecule microarray, Alexa647 label, 635/667 nm fluorescence (AID 1117); details: alpha-BTX-A647 binding fluorescence, higher = more signal
Alpha-bungarotoxin (Bungarus multicinctus), sequence (P60615 whole entry, looked up): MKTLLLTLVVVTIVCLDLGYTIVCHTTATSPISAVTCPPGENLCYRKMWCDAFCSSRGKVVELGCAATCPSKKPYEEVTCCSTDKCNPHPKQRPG

Compound	composite z-score [1]	z-score [2]	composite z-score [3]	composite z-score [4]	composite z-score [5]	composite z-score [6]	composite z-score [7]	composite z-score [8]	composite z-score [9]	composite z-score [10]
C[C@@H]1CC[C@H]2C(=O)N3[C@@H](CC[C@@H](C)[C@@H]3c3ccc(-c4ccco4)cc3)C(=O)N2[C@H]1c1ccc(-c2ccco2)cc1	-0.496 and 0.292	-0.207 and -0.734	0.714 and 1.31	1.07 and -0.328	-0.355 and -1.5	-0.113 and 0.0579	0.166 and -0.0626	0.274 and 0.223	1.07 and 0.704	1.92 and 3.43
C[C@@H]1CC[C@H]2C(=O)NC[C@@H](O)CN2[C@H]1c1ccc(Br)cc1	0.111 and -0.325	-0.376 and -0.362	-0.0095 and 0.204	-0.234 and -0.448	-0.342 and -0.438	-0.0758 and -0.0405	-0.138 and 0.235	0.0014 and -0.194	0.36 and 0.348	0.141 and -0.195
CC(CO)N1C(=O)[C@@H]2C3C(=O)OCCC=C[C@H]3OC23C=CCN(Cn2nnc4ccccc42)C(=O)[C@@H]13 (stereo not given in full)	-0.394 and 0.27	-1.03 and 0.0704	-0.985 and -0.403	-0.184 and -0.298	0.73 and -0.573	-0.25 and 0.0431	-0.474 and 0.0062	-0.0103 and -0.142	-0.393 and 0.0141	-0.652 and -0.332
C=CCN(Cc1ccccc1)C(=O)C1N(C(C)(C)CO)C(=O)C2C(C(=O)O)C3C=CC21O3 (stereo not given)	-1.71 and -2.2	-1.39 and 0.81	-2.75 and -1.49	-0.23 and -0.697	1.19 and 0.132	-0.202 and -0.224	-0.138 and -0.206	0.196 and -0.47	0.148 and -1.17	-2.89 and -1.25
CC(C)[Si]1(C(C)C)OCc2cc(CCCc3cc4c(c(CCc5ccccc5)n3)[Si](C(C)C)(C(C)C)OC4)nc(CCc3ccccc3)c21	0.206 and 0.469	-1.17 and -0.347	0.0155 and 0.497	-0.372 and -0.238	0.797 and -0.487	-0.152 and -0.148	-0.27 and 0.0141	-0.139 and -0.0168	-0.421 and 0.248	-1.36 and 0.0493
C=CC[C@@H](O)c1ccc(OCCO)cc1	-1.68 and -0.85	1.71 and 1.54	-0.301 and -1.81	-1 and -1.27	-0.166 and -0.74	-0.184 and -0.247	-0.138 and -0.0626	-0.435 and -0.201	0.141 and -0.598	-0.416 and 1.32
CC(=O)OC[C@H]1O[C@H](C#CC(C)(C)C)C=C[C@@H]1OC(C)=O	1.31	-1.94	0.934	0.957	0.189	-0.191	0.0596	-0.433	0.852	1.09
C=CCN(CCCC)C(=O)C1N(CCOCCO)C(=O)C2C(C(=O)O)C3C=CC21O3 (stereo not given)	-0.0707 and -0.913	0.367 and 0.91	-2.91 and -1.58	-0.794 and -0.296	-0.0435 and 0.108	-0.256 and -0.287	-0.138	-0.216 and -0.352	1.59 and -0.819	-1.59 and -0.552
COC(=O)C1=C(C)N(Cc2ccccc2)C2=C3C(=O)N(c4ccccc4)C(=O)[C@@H]3[C@@](O)(C(=O)OC)C(=O)N2[C@@H]1c1ccccc1	-0.996 and 0.49	-0.0822 and -0.147	0.269 and 0.49	-0.101 and -0.0398	-0.65 and -0.381	-0.124 and -0.0405	0.151 and 0.318	0.0954 and -0.43	0.792 and 1.32	0.231 and 1.87
CO[C@H]1COC(=O)CC=C[C@H](C)[C@H](OC)COC(=O)[C@@H](C)COC(=O)CC=C[C@@H]1C	0.25 and -0.333	0.228 and 0.343	0.953 and 0.546	-1.51 and -1.76	-1.68 and -2.71	-0.0172 and -0.147	-0.304 and 0.0899	-0.194 and -0.176	0.123 and -0.771	-0.683 and -0.62
CC(C)=NOC[C@@H](O)COCc1ccco1	-1.92	0.797	-0.168	-0.614	-0.142	-0.172	-0.138	-0.342	-0.2	-1.1
CCCCN1CC=CC23O[C@@H]4C=CCCOC(=O)C4[C@H]2C(=O)N(C(C)CO)[C@@H]3C1=O (stereo not given in full)	0.228 and -0.107	-0.797 and -0.144	-0.321 and 0.0741	-0.495 and 0.257	-0.396 and 0.473	-0.0403 and -0.154	0.171 and 0.0637	0.179 and 0.0775	-0.19 and 0.191	-0.44 and -0.137
CC(CO)N1C(=O)[C@@H]2C3C(=O)OCCC=C[C@H]3OC23C=CCN(Cc2ccccc2)C(=O)[C@@H]13 (stereo not given in full)	0.0364 and -1.19	-1.12 and -0.667	-1.26 and -1.45	-0.792 and 0.0954	-0.803 and 0.748	-0.154 and -0.21	-0.291 and -0.154	0.211 and -0.246	1.29 and -0.62	-1.73 and -0.88
C=CCN(C(=O)C1N(C(C)(C)CO)C(=O)C2C(C(=O)O)C3C=CC21O3)C(C)(C)C (stereo not given)	-0.898 and 0.0796	-0.276 and -0.577	-3.78 and -1.84	-0.742 and -0.353	0.271 and 0.369	-0.286 and -0.148	-0.138	-0.183 and -0.0144	-1.69 and 3.03	-2.08 and 1.04
C[N+](C)(C)CCCCCCNC(=O)[C@@H]1C[C@@H]2C(=O)N[C@@H](CCCC[N+](C)(C)C)C(=O)N2[C@@H]1c1ccc(O)cc1	-0.259 and 0.575	-0.0888 and 0.51	0.515 and 0.0005	-0.529 and -0.759	0.458 and -0.85	-0.144 and -0.13	-0.304 and -0.221	-0.0281 and -0.295	2.61 and 0.23	-0.137 and 0.0818
CO[C@@H]1COC(=O)CC=C[C@H](C)COC(=O)[C@H](C)NC(=O)CC=C[C@H]1C	-0.103	-0.394	0.663	-0.76	-0.754	-0.13	0.178	-0.118	0.542	-0.711
Cc1ccc(S(=O)(=O)OC[C@@H]2CN3[C@@H](CC[C@@H](C)[C@@H]3c3ccc(Br)cc3)C(=O)O2)cc1	0.574 and 0.644	-0.796 and -0.729	0.57 and 0.483	0.192 and 0.679	0.2 and -0.302	-0.0704 and 0.0194	-0.237 and -0.16	-0.172 and -0.0898	0.301 and 0.359	0.153 and 0.448
